Assay results published in PubChem BioAssay (EPA / NIEHS).
Inconclusive results are not listed. The source made the active and inactive calls. Rule for the calls, unless noted: active = hit-call score of the fitted dose curve at least 0.9, where 1 is the maximum; inactive = score below 0.9.

Columns and labels:
[1] = biological target: Bile acid receptor (Homo sapiens) (UniProt Q96RI1); assay: ATG_FXR_TRANS: Attagene TRANS-FACTORIAL HepG2 Assay for Farnesoid X Receptor (FXR) (AID 2282979; active = hit-call score of the fitted dose curve at least 0.9, where 1 is the maximum;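 note: hits raise reporter mRNA above DMSO so AC50 marks FXR activation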); details: HepG2 Attagene TRANS FXR-GAL4 reporter transcription
Summary of the method: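 Transient transfection of HepG2 with multiplexed GAL4-UAS reporter units; exogenous FXR-GAL4 chimera. Dose 24 h → TriZol RNA → oligo(dT) RT → PCR, 6-FAM primer extension, HpaI cut → CE. Gain vs DMSO.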

[2] = biological target: Oxysterols receptor LXR-alpha (Homo sapiens) (UniProt Q13133); assay: ATG_LXRa_TRANS: Attagene TRANS-FACTORIAL HepG2 Assay for human Liver X Receptor alpha (LXRa) (AID 2282980; active = hit-call score of the fitted dose curve at least 0.9, where 1 is the maximum); details: HepG2 Attagene TRANS reporter, LXRa transactivation
Summary of the method: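 Transfect HepG2 with GAL4-UAS multiplex reporter constructs (TRANS format, chimeric receptor-GAL4); treat 24 h; extract RNA, reverse-transcribe, PCR-amplify, FAM-label, HpaI-digest; resolve fragments by capillary electrophoresis. Upward response vs DMSO.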

[3] = biological target: Oxysterols receptor LXR-beta (Homo sapiens) (UniProt P55055); assay: ATG_LXRb_TRANS: Attagene TRANS-FACTORIAL HepG2 Assay for human Liver X Receptor beta (LXRb) (AID 2282981; active = hit-call score of the fitted dose curve at least 0.9, where 1 is the maximum); details: HepG2 Attagene TRANS GAL4-LXRb reporter, mRNA
Summary of the method: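 HepG2 cells transiently transfected with multiple reporter transcription units carrying chimeric NR-Gal4 proteins acting on GAL4-UAS reporters; compound exposure 24 h. Reporter mRNA quantified by RT-PCR, 6-FAM labelling, HpaI digestion and capillary electrophoresis; gain of signal versus DMSO.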

[4] = ATG_M_06_TRANS: Attagene TRANS-FACTORIAL HepG2 Assay for M06 Transcription Factor (Internal Marker) (AID 2282983; active = hit-call score of the fitted dose curve at least 0.9, where 1 is the maximum;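 note: reporter transcript level by RT-PCR then capillary electrophoresis fluorescence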); details: HepG2 Attagene TRANS M06 internal marker reporter
Summary of the method: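 Transfect HepG2 with MRTUs → dose compounds 24 h → isolate RNA, oligo(dT) RT → PCR with reporter primers → 6-FAM primer extension → HpaI digest → CE fragment analysis. Positive direction vs DMSO.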

[5] = ATG_M_32_TRANS: Attagene TRANS-FACTORIAL HepG2 Assay for M32 Transcription Factor (Internal Marker) (AID 2282984; active = hit-call score of the fitted dose curve at least 0.9, where 1 is the maximum;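 note: transcript level of a background control reporter unit measured by RT-PCR and capillary electrophoresis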); details: HepG2 Attagene TRANS M32 internal marker reporter
Summary of the method: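 HepG2 cells transiently transfected with multiple GAL4-UAS reporter transcription units, dosed for 24 hours; reporter mRNA quantified by RT-PCR, 6-FAM primer extension, HpaI digestion and capillary electrophoresis. Gain-of-signal fitted versus DMSO baseline; internal background-control marker.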

[6] = biological target: Nuclear receptor subfamily 4 group A member 2 (Homo sapiens) (UniProt P43354); assay: ATG_NURR1_TRANS: Attagene TRANS-FACTORIAL HepG2 Assay for human Nuclear Receptor Related Protein 1 (NURR1) (AID 2282985; active = hit-call score of the fitted dose curve at least 0.9, where 1 is the maximum); details: HepG2 Attagene TRANS reporter, mRNA readout
Summary of the method: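 HepG2 cells transiently transfected with GAL4-UAS reporter units and chimeric NR-Gal4 constructs; chemical exposure 24 h. Reporter mRNA quantified by RT-PCR, fluorescent labelling and capillary electrophoresis; gain of signal fitted relative to DMSO baseline.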

[7] = biological target: Transcriptional activator Myb (Homo sapiens) (UniProt P10242); assay: ATG_Myb_CIS: Attagene CIS-FACTORIAL HepG2 Assay for human Myeloblastosis (Myb) Proto-Oncogene Transcription Factor (AID 2282986); details: HepG2 Attagene CIS-FACTORIAL Myb reporter transcription; actives raise or lower the signal
Summary of the method: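 Transiently transfected HepG2 cells carrying a multiplexed cis-promoter reporter set report endogenous Myb activity after 24 h compound exposure. Reporter mRNA is read by RT-PCR with capillary electrophoresis of fluorescent products, fitted bidirectionally against DMSO.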

[8] = biological target: Nuclear respiratory factor 1 (Homo sapiens) (UniProt Q16656); assay: ATG_NRF1_CIS: Attagene CIS-FACTORIAL HepG2 Assay for human Nuclear Respiratory Factor 1 (NRF1) Orphan Gene (AID 2282987); details: HepG2 NRF1 cis-element reporter, Attagene multiplex; actives raise or lower the signal
Summary of the method: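 HepG2 cells transiently transfected with multiple cis-regulated reporter units, exposed 24 h. Reporter mRNAs measured by RT-PCR, fluorescent labelling, HpaI digestion and capillary electrophoresis; bidirectional fitting against DMSO.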

[9] = ATG_NFI_CIS: Attagene CIS-FACTORIAL HepG2 Assay for human Nuclear Factor I (NFI) (AID 2282989); details: HepG2 cis-regulatory reporter, NFI response element transcription; actives raise or lower the signal
Summary of the method: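 Transient MRTU transfection of HepG2 → 24 h chemical dosing → total RNA, oligo(dT) RT → PCR, 6-FAM primer extension, HpaI cut → capillary electrophoresis. Endpoint fitted bidirectionally relative to DMSO.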

[10] = biological target: Myc proto-oncogene protein (Homo sapiens) (UniProt P01106); assay: ATG_Myc_CIS: Attagene CIS-FACTORIAL HepG2 Assay for human Myelocytomatosis (Myc) Proto-Oncogene Transcription Factor (AID 2282990); details: HepG2, Attagene cis-reporter transcription factor activity; actives raise or lower the signal
Summary of the method: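 Multiplexed cis-reporter transcription in HepG2 cells after 24 h chemical treatment. Reporter mRNA measured by RT-PCR and capillary electrophoresis fluorescence; activity fitted bidirectionally against DMSO control.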

[11] = ATG_NRF2_ARE_CIS: Attagene CIS-FACTORIAL HepG2 Assay for human Nuclear Factor Erythroid 2 Related Factor 2 (NFR2) response to Antioxidant Response Elements (ARE) (AID 2282992); details: HepG2 Attagene ARE/NRF2 reporter, transcription factor activity; actives raise or lower the signal
Summary of the method: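 Cis-factorial assay: transfected HepG2 reporter library, 24 h dosing, mRNA readout via RT-PCR/CE; DMSO-referenced bidirectional analysis.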

[12] = ATG_Oct_MLP_CIS: Attagene CIS-FACTORIAL HepG2 Assay for human Octamer-Binding Transcription Factor (Oct) (AID 2282993); details: HepG2 Attagene cis-factorial Oct reporter, mRNA; actives raise or lower the signal
Summary of the method: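 Transient MRTU transfection of HepG2 → 24 h compound treatment → RNA isolation, reverse transcription, PCR → 6-FAM primer extension, HpaI digest → capillary electrophoresis. Activity fitted both directions against DMSO.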

[13] = biological target: Cellular tumor antigen p53 (Homo sapiens) (UniProt P04637); assay: ATG_p53_CIS: Attagene CIS-FACTORIAL HepG2 Assay for human p53 Transcription Factor (AID 2282994); details: HepG2 p53 cis-element reporter, Attagene mRNA; actives raise or lower the signal
Summary of the method: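 Using HepG2 hepatoma cells carrying cis-acting multiplexed reporters, mRNA induction is detected after a 24 h exposure. Gain- and loss-of-signal responses are fitted relative to DMSO-treated cells.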

[14] = biological target: Hepatocyte nuclear factor 4-alpha (Homo sapiens) (UniProt P41235); assay: ATG_HNF4a_TRANS: Attagene TRANS-FACTORIAL HepG2 Assay for human Hepatocyte Nuclear Factor 4 alpha (HNF4a) (AID 2282982; active = hit-call score of the fitted dose curve at least 0.9, where 1 is the maximum); details: HepG2 HNF4a transactivation reporter, mRNA readout
Summary of the method: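 HepG2 cells transiently transfected with multiplexed GAL4-UAS reporter units responsive to chimeric NR-GAL4 proteins; compound exposure 24 h. Reporter mRNA quantified by RT-PCR, 6-FAM labelling, HpaI digestion and capillary electrophoresis; gain of signal versus DMSO baseline.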

[15] = ATG_NF_kB_CIS: Attagene CIS-FACTORIAL HepG2 Assay for human Nuclear Factor Kappa B (NF-kB) (AID 2282991); details: HepG2 Attagene cis-factorial NF-kB reporter mRNA; actives raise or lower the signal
Summary of the method: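 HepG2 cells transfected with cis-promoter-driven reporter units, so endogenous transcription factor activity is measured. Reporter mRNA quantified 24 h after dosing by RT-PCR and capillary electrophoresis, with bidirectional fitting against DMSO.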

[16] = BSK_3C_TissueFactor: BioMAP Diversity Plus: 3C Assay for Tissue Factor Biomarker Activity (AID 2282997); details: BioMAP 3C HUVEC, tissue factor biomarker readout; actives raise or lower the signal
Summary of the method: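 ELISA read-out of Tissue Factor levels on human umbilical vein endothelium collected 24 h after chemical dosing. Gain or loss of signal was fitted relative to DMSO.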

[17] = BSK_3C_uPAR: BioMAP Diversity Plus: 3C Assay for Urokinase-type plasminogen activator receptor (uPAR) Biomarker Activity (AID 2282998); details: BioMAP 3C HUVEC, uPAR biomarker ELISA; actives raise or lower the signal
Summary of the method: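 ELISA readout of uPAR on human vascular endothelium (umbilical vein primary cells), taken 24 h after chemical dosing. Increases and decreases are both fitted relative to DMSO vehicle.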

[18] = BSK_3C_VCAM1: BioMAP Diversity Plus: 3C Assay for Vascular cell adhesion molecule 1 (VCAM1) Biomarker Activity (AID 2282999); details: BioMAP 3C HUVEC, VCAM1 ELISA, cytokine-stimulated; actives raise or lower the signal
Summary of the method: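 Human umbilical vein endothelial cells were dosed with compound for 24 h, after which cell-surface VCAM-1 was quantified by ELISA. Bidirectional curve fitting used DMSO as negative control and activity baseline.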

[19] = BSK_4H_Eotaxin3: BioMAP Diversity Plus: 4H Assay for Eotaxin 3 Biomarker Activity (AID 2283000); details: primary human endothelial cells (HUVEC); actives raise or lower the signal
Summary of the method: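 Chemicals were added to human umbilical vein endothelium cultures, and Eotaxin-3 was quantified by ELISA at 24 h. Values were derived by bidirectional fitting with DMSO serving as negative control and activity baseline.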

Measured: AC50

Chain of Oxysterols receptor LXR-beta (Homo sapiens) (P55055 whole entry, looked up, the tested form may be a part): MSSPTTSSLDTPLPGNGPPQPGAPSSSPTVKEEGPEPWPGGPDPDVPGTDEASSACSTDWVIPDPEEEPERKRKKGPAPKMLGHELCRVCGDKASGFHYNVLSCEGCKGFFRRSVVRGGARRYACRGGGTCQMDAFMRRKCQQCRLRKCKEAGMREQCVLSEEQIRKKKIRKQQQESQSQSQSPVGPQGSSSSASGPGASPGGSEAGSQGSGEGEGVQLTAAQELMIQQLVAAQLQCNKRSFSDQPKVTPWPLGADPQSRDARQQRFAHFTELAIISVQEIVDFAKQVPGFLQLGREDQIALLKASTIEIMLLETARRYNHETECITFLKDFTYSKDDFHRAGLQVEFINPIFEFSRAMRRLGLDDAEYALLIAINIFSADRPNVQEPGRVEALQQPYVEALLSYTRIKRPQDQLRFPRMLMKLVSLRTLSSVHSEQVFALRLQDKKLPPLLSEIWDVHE
Chain of Bile acid receptor (Homo sapiens) (Q96RI1 whole entry, looked up, the tested form may be a part): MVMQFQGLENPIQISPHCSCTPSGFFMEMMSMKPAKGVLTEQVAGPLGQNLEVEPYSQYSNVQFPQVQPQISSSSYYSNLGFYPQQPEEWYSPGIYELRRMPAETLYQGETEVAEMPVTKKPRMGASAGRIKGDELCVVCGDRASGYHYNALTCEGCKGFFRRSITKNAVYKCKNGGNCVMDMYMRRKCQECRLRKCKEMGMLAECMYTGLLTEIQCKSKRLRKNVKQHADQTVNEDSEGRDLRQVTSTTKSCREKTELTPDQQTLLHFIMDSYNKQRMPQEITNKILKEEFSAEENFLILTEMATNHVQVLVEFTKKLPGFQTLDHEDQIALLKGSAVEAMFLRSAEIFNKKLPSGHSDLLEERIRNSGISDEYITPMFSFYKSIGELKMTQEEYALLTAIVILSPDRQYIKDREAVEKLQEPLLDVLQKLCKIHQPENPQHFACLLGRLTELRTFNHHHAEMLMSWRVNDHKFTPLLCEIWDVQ
Chain of Hepatocyte nuclear factor 4-alpha (Homo sapiens) (P41235 whole entry, looked up, the tested form may be a part): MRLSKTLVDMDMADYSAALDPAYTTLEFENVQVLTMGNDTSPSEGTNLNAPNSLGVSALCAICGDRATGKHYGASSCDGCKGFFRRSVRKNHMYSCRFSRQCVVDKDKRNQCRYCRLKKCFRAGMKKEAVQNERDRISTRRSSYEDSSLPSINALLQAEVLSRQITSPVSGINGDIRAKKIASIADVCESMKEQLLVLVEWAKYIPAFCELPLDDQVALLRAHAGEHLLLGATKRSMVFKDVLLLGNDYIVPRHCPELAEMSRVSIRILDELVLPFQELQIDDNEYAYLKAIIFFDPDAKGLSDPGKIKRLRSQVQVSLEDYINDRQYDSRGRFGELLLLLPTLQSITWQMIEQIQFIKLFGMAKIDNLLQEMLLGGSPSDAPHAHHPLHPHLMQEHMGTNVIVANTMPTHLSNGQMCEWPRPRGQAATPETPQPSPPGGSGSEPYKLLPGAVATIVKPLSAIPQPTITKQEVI
Chain of Oxysterols receptor LXR-alpha (Homo sapiens) (Q13133 whole entry, looked up, the tested form may be a part): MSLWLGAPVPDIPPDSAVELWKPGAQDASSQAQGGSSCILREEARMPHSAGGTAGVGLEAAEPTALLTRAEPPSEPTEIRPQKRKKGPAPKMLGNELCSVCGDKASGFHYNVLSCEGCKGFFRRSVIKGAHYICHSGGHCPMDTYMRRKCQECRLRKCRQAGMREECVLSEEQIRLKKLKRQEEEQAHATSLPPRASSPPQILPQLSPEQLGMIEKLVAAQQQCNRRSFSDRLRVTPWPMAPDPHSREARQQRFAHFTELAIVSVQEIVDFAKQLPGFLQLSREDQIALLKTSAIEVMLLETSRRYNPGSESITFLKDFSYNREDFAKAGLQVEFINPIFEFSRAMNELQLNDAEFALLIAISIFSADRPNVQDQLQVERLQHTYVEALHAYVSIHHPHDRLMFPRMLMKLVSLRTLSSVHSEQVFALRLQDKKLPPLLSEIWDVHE
Chain of Nuclear receptor subfamily 4 group A member 2 (Homo sapiens) (P43354 whole entry, looked up, the tested form may be a part): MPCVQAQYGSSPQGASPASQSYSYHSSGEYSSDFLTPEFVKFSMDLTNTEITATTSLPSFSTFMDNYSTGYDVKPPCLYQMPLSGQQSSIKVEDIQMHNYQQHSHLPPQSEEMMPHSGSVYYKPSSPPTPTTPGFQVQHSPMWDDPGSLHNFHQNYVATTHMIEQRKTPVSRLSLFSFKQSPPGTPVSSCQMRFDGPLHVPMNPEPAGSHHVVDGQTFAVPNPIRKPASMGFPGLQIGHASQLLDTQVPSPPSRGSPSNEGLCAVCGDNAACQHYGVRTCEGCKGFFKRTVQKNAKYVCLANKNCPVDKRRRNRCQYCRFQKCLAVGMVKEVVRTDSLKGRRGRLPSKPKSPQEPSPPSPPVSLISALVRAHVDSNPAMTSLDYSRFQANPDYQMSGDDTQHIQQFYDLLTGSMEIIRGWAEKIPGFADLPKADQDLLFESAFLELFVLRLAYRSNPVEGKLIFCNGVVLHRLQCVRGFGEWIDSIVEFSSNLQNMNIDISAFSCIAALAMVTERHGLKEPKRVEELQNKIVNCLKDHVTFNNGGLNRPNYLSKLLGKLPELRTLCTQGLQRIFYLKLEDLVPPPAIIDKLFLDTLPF
Chain of Nuclear respiratory factor 1 (Homo sapiens) (Q16656 whole entry, looked up): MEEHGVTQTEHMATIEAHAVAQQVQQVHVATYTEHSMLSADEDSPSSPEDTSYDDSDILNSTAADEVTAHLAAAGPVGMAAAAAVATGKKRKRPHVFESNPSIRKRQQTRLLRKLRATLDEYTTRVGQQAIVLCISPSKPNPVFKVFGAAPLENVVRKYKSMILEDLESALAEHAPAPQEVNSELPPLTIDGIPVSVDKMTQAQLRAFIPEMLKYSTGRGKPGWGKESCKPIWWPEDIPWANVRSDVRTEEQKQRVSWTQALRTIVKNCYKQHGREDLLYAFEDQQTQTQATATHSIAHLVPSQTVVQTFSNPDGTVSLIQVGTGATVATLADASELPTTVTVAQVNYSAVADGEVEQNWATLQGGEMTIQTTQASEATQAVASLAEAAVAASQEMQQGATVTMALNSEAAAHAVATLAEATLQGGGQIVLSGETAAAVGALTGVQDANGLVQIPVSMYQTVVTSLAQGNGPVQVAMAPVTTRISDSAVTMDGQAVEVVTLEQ
Chain of Myc proto-oncogene protein (Homo sapiens) (P01106 whole entry, looked up): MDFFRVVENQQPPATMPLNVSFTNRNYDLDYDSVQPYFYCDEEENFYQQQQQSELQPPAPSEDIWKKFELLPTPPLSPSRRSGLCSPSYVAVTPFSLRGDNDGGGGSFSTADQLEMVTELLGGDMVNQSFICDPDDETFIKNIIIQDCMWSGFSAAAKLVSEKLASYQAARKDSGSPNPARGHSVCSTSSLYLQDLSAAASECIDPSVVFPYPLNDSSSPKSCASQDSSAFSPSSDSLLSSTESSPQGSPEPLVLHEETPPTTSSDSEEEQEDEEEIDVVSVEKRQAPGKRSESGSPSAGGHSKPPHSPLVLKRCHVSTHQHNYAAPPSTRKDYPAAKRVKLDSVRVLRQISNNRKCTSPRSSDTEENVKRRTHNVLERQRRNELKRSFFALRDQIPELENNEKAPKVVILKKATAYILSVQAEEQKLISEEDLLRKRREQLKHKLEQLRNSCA
Chain of Cellular tumor antigen p53 (Homo sapiens) (P04637 whole entry, looked up): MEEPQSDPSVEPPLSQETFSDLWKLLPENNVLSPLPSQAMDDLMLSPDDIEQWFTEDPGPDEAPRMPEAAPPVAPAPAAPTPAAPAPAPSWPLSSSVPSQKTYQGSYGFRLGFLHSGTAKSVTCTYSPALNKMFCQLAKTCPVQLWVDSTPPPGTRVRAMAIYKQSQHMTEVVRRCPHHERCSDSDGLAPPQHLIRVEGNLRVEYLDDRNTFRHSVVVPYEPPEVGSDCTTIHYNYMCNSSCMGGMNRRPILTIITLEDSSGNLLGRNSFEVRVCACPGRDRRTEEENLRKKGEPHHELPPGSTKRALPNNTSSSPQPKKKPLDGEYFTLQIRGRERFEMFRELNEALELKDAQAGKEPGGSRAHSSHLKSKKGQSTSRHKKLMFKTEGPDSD
Chain of Transcriptional activator Myb (Homo sapiens) (P10242 whole entry, looked up): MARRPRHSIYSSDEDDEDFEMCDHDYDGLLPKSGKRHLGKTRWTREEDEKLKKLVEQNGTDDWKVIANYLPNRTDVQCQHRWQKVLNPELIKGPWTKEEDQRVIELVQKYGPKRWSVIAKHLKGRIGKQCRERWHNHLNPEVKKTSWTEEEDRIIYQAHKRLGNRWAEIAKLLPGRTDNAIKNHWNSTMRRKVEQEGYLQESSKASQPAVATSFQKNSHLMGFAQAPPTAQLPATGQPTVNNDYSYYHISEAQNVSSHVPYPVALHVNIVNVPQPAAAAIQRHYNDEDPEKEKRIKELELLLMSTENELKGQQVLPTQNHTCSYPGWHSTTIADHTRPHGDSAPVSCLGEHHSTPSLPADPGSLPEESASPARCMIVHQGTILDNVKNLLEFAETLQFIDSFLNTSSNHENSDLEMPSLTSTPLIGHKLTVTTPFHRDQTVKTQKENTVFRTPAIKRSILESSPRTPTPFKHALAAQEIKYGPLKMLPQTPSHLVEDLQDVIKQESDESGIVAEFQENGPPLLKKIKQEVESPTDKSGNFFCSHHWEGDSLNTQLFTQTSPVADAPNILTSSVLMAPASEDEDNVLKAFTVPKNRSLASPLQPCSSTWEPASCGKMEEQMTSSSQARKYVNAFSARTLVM

Nc1cccc(C(F)(F)F)c1
not listed: [14] | [15] | [16] | [17] | [18] | [19]
inactive: all other assays above

CCCCCCCCc1ccc(Nc2ccc(CCCCCCCC)cc2)cc1
not listed: [3] | [4]
inactive: all other assays above

CC(=O)c1ccc[nH]1
inactive: [1] | [2] | [3] | [7] | [8] | [9] | [10] | [15] | [11] | [12]

CCOC(=O)NNc1nncc2ccccc12
not listed: [2] | [3] | [6] | [11] | [16] | [17] | [18] | [19]
inactive: all other assays above

Cn1c(=O)[nH]c2ncn(C)c2c1=O
not listed: [2] | [6] | [16] | [17] | [18] | [19]
inactive: all other assays above

O=C(Nc1cccc(C(F)(F)F)c1)c1cc(Br)cc(Br)c1O
active: [8] 172 µM | [9] 100 µM | [10] 166 µM | [15] 169 µM | [12] 2.95 µM | [13] 147 µM
inactive: [1] | [14] | [4] | [5] | [6] | [7]

C/C=C\C/C=C/CCCCCCCCOC(C)=O
active: [15] 42.8 µM | [11] 26.8 µM | [12] 39.5 µM | [16] 9.54 µM | [18] 26 µM | [19] 28.9 µM
not listed: [2] | [3] | [13]
inactive: all other assays above

C=COCCCC
inactive: [1] | [3] | [7] | [8] | [9] | [10] | [15] | [11] | [12] | [13]

CC[C@H]1OC(=O)[C@H](C)[C@@H](O[C@H]2C[C@@](C)(OC)[C@@H](O)[C@H](C)O2)[C@H](C)[C@@H](O[C@@H]2O[C@H](C)C[C@H](N(C)C)[C@H]2O)[C@](C)(O)C[C@@H](C)C(=NOCOCCOC)[C@H](C)[C@@H](O)[C@]1(C)O
not listed: [2] | [4] | [5] | [13] | [16] | [17] | [18] | [19]
inactive: all other assays above

Nc1ccc(Oc2ccc(N)c(N)c2)cc1
active: [11] 30.6 µM
not listed: [3] | [13] | [14] | [16] | [17] | [18] | [19]
inactive: all other assays above
